Screening results as filed in PubChem.
A549 viability = counter-screen for Nrf2 inhibitors: cytotoxicity in A549 cells. 390,000 compounds, 0.16% hits. Potency, µM (highest dose often 46 µM), usual class: inhibitors. AID 504648. A549 ARE-Fluc cells, CellTiter-Fluor viability, 18-24 h
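A549 ARE-Fluc cells in 5% FBS OPTI-MEM, 5000 cells/well, rested 2 h then exposed to compounds in concentration-response for 18-24 h at 37 °C. Viability by CellTiter-Fluor fluorescence (Ex 405/Em 525) after 30 min; luciferase luminescence (BugLite, 15 min, RT) read afterwards.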
TrxR1 substrate = substrates of rat thioredoxin reductase 1 | 390,000 compounds, 0.01% hits | AID 588456 | Potency, µM (highest dose often 114 µM) | purified TrxR1 substrate turnover, NADPH consumption readout; note: nearly all actives have a fitted effect of over 50% in size
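Rat TrxR1, dispensed at 90 nM, was prereduced with 400 uM NADPH (final) for 5 min at ~22 deg C, then incubated with compound 15 min before 400 uM selenite. A first-read NADPH fluorescence drop versus no-compound background flagged substrates.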
GALK inh = galactokinase (human) inhibition. P51570. Purified GALK, Kinase-Glo residual ATP luminescence. Potency, µM (doses to about 57.5 µM), usual class: inhibitors. 270,000 compounds, 0.007% hits
Target sequence (P51570 whole entry, looked up): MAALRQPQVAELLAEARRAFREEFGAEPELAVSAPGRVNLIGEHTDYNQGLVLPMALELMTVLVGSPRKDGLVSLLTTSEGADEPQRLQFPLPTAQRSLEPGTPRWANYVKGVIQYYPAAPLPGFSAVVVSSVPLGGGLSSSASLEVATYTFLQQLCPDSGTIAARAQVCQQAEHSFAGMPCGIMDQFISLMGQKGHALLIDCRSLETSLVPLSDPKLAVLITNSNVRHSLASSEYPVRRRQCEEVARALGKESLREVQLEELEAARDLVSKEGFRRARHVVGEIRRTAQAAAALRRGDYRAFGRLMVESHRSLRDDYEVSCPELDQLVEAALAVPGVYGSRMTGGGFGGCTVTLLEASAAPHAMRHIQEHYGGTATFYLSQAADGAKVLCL
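The enzyme phosphorylates galactose (100 uM) using ATP (35 uM); inhibition is detected as higher residual ATP, quantified by bioluminescence after 1 h reaction at room temperature, pH 8.0.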
Nrf2 activator = activators of Nrf2 (ARE) signaling. AREc32 ARE-luciferase reporter (MCF7-derived line), luminescence, 24 h. Potency, µM (top dose mostly 46.1 µM), most hits filed as activators. 410,000 compounds, 0.31% hits. AID 624171; note: nearly all actives have a fitted effect of over 65% in size
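Steps: seed AREc32_Fluc cells (1000/well, 5% FBS OPTI-MEM); incubate overnight at 37 deg C; add 23 nL compound; incubate 24 hr; add Steady-Glo; hold 30 min RT; read luminescence.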
Nrf2 inh = inhibitors of Nrf2 signaling. A549 ARE-Fluc reporter, luciferase luminescence, 18-24 h. Potency, µM (series often up to 46 µM), usual class: inhibitors. 360,000 compounds, 2.1% hits; note: nearly all actives have a fitted effect of over 60% in size
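Two sequential reads on A549 ARE_Fluc cells exposed to compound for 18-24 h: a CellTiter-Fluor fluorescence read for viability, then a luciferase luminescence read for Nrf2/ARE activity.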
rTrxR1 inhibitor = inhibitors of rat thioredoxin reductase 1 | O89049 | recombinant rTrxR1, NADPH fluorescence consumption, selenite substrate | Potency, µM (highest dose often 114 µM), actives largely listed as inhibitors | 390,000 compounds, 1% hits | AID 588453; note: nearly all actives have a fitted effect of over 65% in size
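Rat TrxR1 (90 nM in the dispensed reagent) was pre-reduced with 400 uM NADPH for 5 min at room temperature, then incubated with compound for 15 min. After 400 uM selenite was added, NADPH fluorescence (Ex 340/Em 450 nm) was followed for 8 min.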
Each line names hits and unclear results; the compound was inactive in the other large screens. Hits are enriched below; roughly 3% of the tested compounds scored in any of these assays. Calls come from the whole dose curve; as a rule, active = well fitted curve in the direction sought with a large enough effect; inconclusive = small, poorly fitted or top-dose-only effect, or another doubt; inactive = no such curve, though single readings can be large; an effect the other way counts as inactive or inconclusive.

COc1ccccc1N1CCN(C(=O)CCCNC(=O)Cn2cnc3sc(C)c(C)c3c2=O)CC1	Nrf2 inh 23µM
O=c1c2c3c(sc2n(Cc2ccccc2F)c(=O)n1-c1ccc(Cl)cc1)CCCC3	none (no result: GALK inh)
O=C(CN(c1cc(C(F)(F)F)ccc1Cl)S(=O)(=O)c1ccccc1)NCCc1ccccc1	Nrf2 inh inconclusive (no result: GALK inh)
Cc1cccc(NC(=O)c2cc(CN3CCOCC3)on2)c1C	Nrf2 inh inconclusive (no result: GALK inh)
O=C(CN1CCN(c2ccccn2)CC1)Nc1cccc(S(=O)(=O)N2CCCC2)c1	Nrf2 inh 12µM
CCCC(=O)C1=C(c2ccccc2)C(C#N)(C#N)C(C#N)=C1N	rTrxR1 inhibitor 13µM
CC(C)CC(=O)NC(=S)Nc1cccc(NC(=O)c2ccccc2)c1	Nrf2 inh 15µM, rTrxR1 inhibitor inconclusive
COC(=O)c1ccc(NCc2cc(O)ccc2O)cc1O	Nrf2 activator inconclusive, rTrxR1 inhibitor inconclusive (no result: GALK inh)
Cc1ccc(-c2noc(CSc3nnc(-c4ccncc4)n3-c3ccc(C)cc3)n2)cc1	Nrf2 inh inconclusive
COC(=O)c1ccc(OC(=O)/C=C/c2ccco2)cc1	none
Cc1[nH]n2c(=O)cc(C(C)C)nc2c1-c1ccccc1	Nrf2 inh inconclusive
Cc1cc(N2C3CCC2CC(O)(c2ccc(F)cc2)C3)nc(-c2ccccc2)n1 (stereo not given)	A549 viability inconclusive, Nrf2 inh 23µM
Cc1ccc(N=C(NOCc2ccc(Cl)cc2Cl)c2nonc2N)c(C)c1	Nrf2 inh 23µM
Fc1ccc(N2CCN(c3ncnc4c3nnn4Cc3ccccc3Cl)CC2)cc1	Nrf2 inh 13µM (no result: GALK inh)
CCCc1nc2sc3c(SCC(=O)NCc4ccco4)ncnc3c2c2c1CCC2	A549 viability inconclusive, Nrf2 inh inconclusive, rTrxR1 inhibitor 44.7µM
CCCc1cc(-c2ccc(O)c(OCC)c2)c(C#N)c(N)n1	none
CC1CCCCC1NC(=O)NC(=O)CCl (stereo not given)	Nrf2 activator 14µM, rTrxR1 inhibitor 40µM
Cc1ccc(/C=C2/SC(=S)N(C3CCCCC3)C2=O)o1	none
CCCS(=O)(=O)N1CCC(n2c(C)nc3cccnc32)CC1	none (no result: GALK inh)
COc1ccc(CNC(=O)CCS(=O)(=O)c2cccc3nonc23)cc1	rTrxR1 inhibitor 11µM
O=C1CCC(C(=O)N2CCSCC2)CN1Cc1ccc(Cl)cc1 (stereo not given)	Nrf2 inh inconclusive, rTrxR1 inhibitor 45µM
CCOC(=O)C(C)NC(=O)c1c(C)oc2ncn(CC(C)C)c(=O)c12 (stereo not given)	none (no result: GALK inh)
CC1CCCCC1NC(=O)NC(=O)COC(=O)c1nccnc1N (stereo not given)	rTrxR1 inhibitor inconclusive (no result: GALK inh)
Cc1ccccc1Nc1nc(C#N)nc(NC2CCCC2)n1	Nrf2 inh 9.2µM (no result: TrxR1 substrate, GALK inh, Nrf2 activator, rTrxR1 inhibitor)
CCOC(=O)c1[nH]c2ccccc2c1NC(=O)c1ccc(S(=O)(=O)N(C)C)cc1	none (no result: GALK inh)
CCOC(=O)/C(=C\c1ccc(Cl)cc1)c1nc2sc(C)c(C)c2c(=O)[nH]1	A549 viability inconclusive, Nrf2 activator inconclusive, Nrf2 inh 18.4µM, rTrxR1 inhibitor inconclusive
O=C(CC(Nc1ccccc1Cl)C(=O)O)c1ccccc1 (stereo not given)	Nrf2 activator inconclusive, Nrf2 inh inconclusive, rTrxR1 inhibitor 4.47µM
COC(=O)c1sc(NC(=O)c2cc(-c3ccccc3)nc3ccccc23)c(C#N)c1C	A549 viability inconclusive, Nrf2 inh 9.2µM
Cc1cc(C(c2nnnn2Cc2ccccc2)N2CCOCC2)c(C)n1-c1ccc2c(c1)OCO2 (stereo not given)	Nrf2 activator inconclusive, Nrf2 inh inconclusive, rTrxR1 inhibitor 7.9µM
Cc1[nH]n2c(=O)cc(-c3ccc([N+](=O)[O-])cc3)nc2c1-c1ccccc1	Nrf2 inh inconclusive (no result: GALK inh)
COc1cccc(C2c3c(ncn(CCCN4CCOCC4)c3=N)Oc3ccc4ccccc4c32)c1 (stereo not given)	A549 viability 14.6µM (no result: TrxR1 substrate, GALK inh, Nrf2 activator, rTrxR1 inhibitor)
CCc1ccc2nc(N(Cc3cccnc3)C(=O)c3cccs3)sc2c1	none (no result: GALK inh, Nrf2 inh)
CC1CCc2cc(F)ccc2N1C(=O)CSc1nnc2c(n1)[nH]c1ccc(F)cc12 (stereo not given)	A549 viability inconclusive, Nrf2 inh 20.6µM
c1coc(-c2cc3nc(NCc4ccc5c(c4)OCO5)ccn3n2)c1	none (no result: A549 viability, TrxR1 substrate, GALK inh, Nrf2 inh, rTrxR1 inhibitor)
C=CCc1cccc(C=Nc2c[nH]c(=O)[nH]c2=O)c1O	none
COCCCNC(=O)CSc1nc(-c2ccccc2)[nH]c1-c1ccc(C)cc1	Nrf2 inh inconclusive (no result: GALK inh)
COc1ccccc1-n1cnc2cc(NCc3ccccc3O)ccc21	none
COC(=O)Cn1cc(/C=C/c2cc[n+](C)cc2)c2ccccc21	A549 viability inconclusive
CC1CCCN(C(=O)c2ccc(OC3CCN(CCc4ccccc4)CC3)cc2)C1 (stereo not given)	Nrf2 inh 16µM
COc1ccc(Cn2c(SCc3ccc(C)cc3)nc3cc(OC)c(OC)cc3c2=N)cc1Cl	A549 viability inconclusive, Nrf2 inh inconclusive
COc1ccc(CCN2C(=O)N(c3ccc(C)cc3)C(=O)C2CC(=O)Nc2ccc(OC)cc2)cc1 (stereo not given)	none (no result: GALK inh)
O=[N+]([O-])c1ccccc1N/N=C/c1c[nH]c2ccccc12	Nrf2 activator 3.5µM, Nrf2 inh inconclusive
O=C(Nc1ccc(NC(=S)NC(=O)c2ccccc2Cl)cc1)c1cccc(Cl)c1	Nrf2 inh 18µM (no result: GALK inh)
COCCn1c(=NC(=O)c2ccc3c(c2)OCCO3)sc2cc(S(N)(=O)=O)ccc21	Nrf2 inh 13µM
O=C(Nc1cnc2sccn2c1=O)c1ccccc1Cl	Nrf2 activator 11µM
S=c1[nH]nc(COc2ccccc2)n1/N=C/C=C/c1ccco1	Nrf2 activator 13µM
CCOc1ccc(OCC)c(NC(=O)C2CCCN(S(=O)(=O)c3ccc4c(c3)oc(=O)n4C)C2)c1 (stereo not given)	none (no result: GALK inh)
CS(=O)(=O)c1ccc(C(=O)OCC(=O)NC(=O)C2COc3ccccc3O2)cc1[N+](=O)[O-] (stereo not given)	Nrf2 activator inconclusive, rTrxR1 inhibitor 8.9µM (no result: GALK inh)
O=C(NCc1cccs1)c1ccc2c(c1)sc1nc(-c3ccccc3)cn12	none (no result: GALK inh)
O=C(NC(=S)Nc1cccc2cc(O)ccc12)c1ccccc1Br	rTrxR1 inhibitor 50.1µM
CCOc1cc(-c2cc(-c3ccc(C)o3)nc(N)c2C#N)ccc1O	A549 viability inconclusive, Nrf2 inh 14.6µM
COC(=O)c1cc(NC(=O)[C@H](CCS(C)(=O)=O)N2Cc3ccccc3C2=O)cc(C(=O)OC)c1	none (no result: GALK inh)
CCn1cnc2c(Nc3ccc(CC(=O)N=C(N)N)cc3)nc(C#N)nc21	none (no result: TrxR1 substrate, GALK inh, Nrf2 activator, rTrxR1 inhibitor)
COC(=O)C1=C(C(=O)OC)[C@@H]2N(Cc3ccccc3)c3ccccc3[C@@]23C[C@@H](C(=O)OC)N(C(=O)c2cc(C)oc2C)C3=N1	Nrf2 inh 23µM (no result: GALK inh)
